IMPase cell inh: membrane-permeable compound that blocks inositol monophosphatase | CHO-M1 cells, IP1 accumulation, HTRF TR-FRET ratio | inhibition (IP1 accumulation), % at 46.1 µM | 120,000 tested, under 10 active | AID 901; active = well fitted curve in the direction sought with a large enough effect in the signal ratio, not every such curve was filed as active; inconclusive = small, poorly fitted or top-dose-only effect, or a change in a side signal; inactive = no such curve, though single readings can be large or run the other way; the % refers to the signal ratio;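 note: cells stimulated with carbachol in lithium chloride buffer; higher means more IMPase inhibition seen as more IP1 and lower FRET ratio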
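Elevated IP1 in lysates lowers TR-FRET signal (665/620 ratio and 620 channel reported). Cells were CHO-M1, given carbachol (50 uM as added) plus 50mM LiCl, pH 7.4, 30 min, 37C; compounds titrated up to 46 uM; AC50 by Hill equation.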
IMPase Li inh: IMPase inhibition in cells with lithium potentiation; actives 0.35% (n = 210,000); CHO-M1 cells, IP1 TR-FRET (IP-One), carbachol + lithium; Potency, µM (titrated, usually from 59.4 µM), hits mostly inhibitors; active = well fitted inhibition curve with a large enough effect; inconclusive = small, poorly fitted or top-dose-only effect; inactive = no such curve, though single readings can be large or run the other way;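 note: IP1 builds up when IMPase is blocked and the TR-FRET signal falls; nearly all actives have a fitted effect of over 50% in size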
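Readout is a homogeneous TR-FRET IP1 immunoassay (Ex 320, Em 665 and 620), where raised cytosolic IP1 lowers signal. Cells were CHO-M1 treated 30 min at 37C with test compounds plus a little lithium; AC50 values came from Hill-equation fitting.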
PNC inhibitor: blocks assembly of the perinucleolar compartment; activity change (PNC), negative = inhibition, % at 10 µM; actives 3.1% (n = 140,000); PC3M PTB-GFP, PNC prevalence imaging, 16 h; stronger effect = lower value;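 active = readout at or below -70, meaning at least 70% loss of cells showing the perinucleolar compartment, a nuclear body marking cancer cells; inconclusive = readout between -30 and a set limit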
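PC3M cells stably expressing PTB-GFP, 750–1000 cells/well, treated 16 h at 37 °C with compound (23 nl of library stock), in duplicate. After paraformaldehyde fixation and Hoechst stain, imaged at 20x; PNC prevalence scored by image analysis.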
ALDH1A1 inh: blocks purified human ALDH1A1 activity. P00352. Purified ALDH1A1, NADH fluorescence, propionaldehyde substrate. Potency, µM (titrated, usually from 75.3 µM), most hits filed as inhibitors. actives 7.3% (n = 220,000). AID 1030
Target sequence (P00352 whole entry, looked up): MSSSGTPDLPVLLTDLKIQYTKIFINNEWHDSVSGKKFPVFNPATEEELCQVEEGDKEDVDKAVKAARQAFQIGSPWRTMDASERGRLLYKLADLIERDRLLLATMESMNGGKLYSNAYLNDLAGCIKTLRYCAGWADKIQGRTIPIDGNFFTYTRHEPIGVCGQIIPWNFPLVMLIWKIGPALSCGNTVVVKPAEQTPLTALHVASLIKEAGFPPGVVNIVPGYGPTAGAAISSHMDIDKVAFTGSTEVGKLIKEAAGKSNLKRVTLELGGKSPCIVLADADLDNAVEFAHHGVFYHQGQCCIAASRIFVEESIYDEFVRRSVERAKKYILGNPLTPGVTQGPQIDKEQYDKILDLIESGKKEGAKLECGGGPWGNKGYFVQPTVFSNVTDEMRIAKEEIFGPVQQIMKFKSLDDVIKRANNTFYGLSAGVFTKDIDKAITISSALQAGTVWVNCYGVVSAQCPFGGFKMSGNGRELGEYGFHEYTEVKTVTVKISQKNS
HPGD block: inhibitors of human 15-hydroxyprostaglandin dehydrogenase (HPGD); Potency, µM, most hits filed as inhibitors; actives 4.3% (n = 150,000); purified HPGD, NADH fluorescence kinetic, PGE2 substrate
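NADH formation kinetics: reaction with 30 uM PGE2 and 1 mM NAD+ (final), 20 nM enzyme, Tris-HCl pH 8 with Tween 20, after 15 min compound preincubation at room temperature. Fluorescence change, last versus first of five reads.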
Numbers stand for hits; – = inactive; ? = inconclusive; · = no result shown; [ ] = dose if it differs, or a comment. Rows were chosen to be rich in hits. Some 11% of all compounds tested hit in one or more screens of this group. Unless noted, calls come from the whole dose curve; as a rule, active = well fitted inhibition curve with a large enough effect (not every such curve was filed as active); inconclusive = small, poorly fitted or top-dose-only effect, or another doubt; inactive = no such curve, though single readings can be large or run the other way.

SMILES	IMPase cell inh	IMPase Li inh	PNC inhibitor	ALDH1A1 inh	HPGD block
CC(C)C(=O)Nc1ccc(C(=O)N2CCN(C(=O)c3ccco3)CC2)cc1	–	–	?	–	–
COC(=O)C(C)n1cnc2c(nnn2Cc2ccc(Cl)cc2)c1=O (configuration not stated)	–	–	–	–	28µM
COc1ccc(N(C(=O)c2ccccc2OC(C)=O)C(C)C2CC2)cc1 (configuration not stated)	–	–	–	–	–
S=c1[nH]nc([C@@H]2C[C@H]2c2ccccc2)n1-c1ccccc1	·	–	?	?	25µM
COC(=O)NC(NC(=S)Nc1ccc([N+](=O)[O-])cc1)C(Cl)(Cl)Cl (configuration not stated)	–	–	–	20µM	31.6µM
COc1ccccc1CNC(=S)NC1CCCCC1	·	–	·	–	·
CS(=O)(=O)Cc1cc(Sc2ccccc2)nc(-c2ccncc2)n1	·	–	·	11µM	·
O=[N+]([O-])c1cccc(C(=S)N2CCN(c3ccccc3)CC2)c1	·	–	–	16µM	22µM
Cc1ccc(C(C(=O)Nc2ccc3c(c2)OCO3)N(C)C(=O)Cc2c[nH]c3ccccc23)cc1 (configuration not stated)	·	–	–	–	–
O=C(c1cnn2c(C(F)F)cc(-c3ccccc3)nc12)N1CCCc2ccccc21	–	–	?	20µM	–
Cc1ccc(CCNC(=O)C2CCCN(C(=O)c3cc4sccc4n3C)C2)cc1 (configuration not stated)	–	–	–	8.9µM	–
Cc1c(-c2ccc(O)cc2)nn(-c2ccc(O)cc2)c1-c1ccc(OCCN2CCCCC2)cc1	–	–	·	?	–
CC1(C)CC(=O)C=C(Nc2ccccc2F)C1	–	–	?	?	22.4µM
CSc1nc(N(C)C)nc(N(C)C#N)n1	·	–	·	–	·
CCC1=C2CC[C@H]3C(=O)NC(=O)[C@H]3[C@H]2[C@@]2(C)C(=O)N(CC3CC3)C(=O)N2C1=O	·	–	·	–	–
CCN=C1S/C(=C\c2ccc(-c3cccc(C(=O)O)c3)o2)C(=O)N1CC	·	–	·	?	·
CCCOCC(C)O (configuration not stated)	·	–	·	–	–
COc1ccc(CCn2c(=O)c3ccccc3n(CC(=O)Nc3cccc(C)c3)c2=O)cc1OC	–	·	·	·	·
COc1ccc(C=O)cc1OC(=O)C1(C)Cc2ccccc2C(=O)O1 (configuration not stated)	·	–	·	5µM	·
COc1cnn(-c2ccccc2)c(=O)c1SCc1ccc(Cl)cc1Cl	–	–	?	?	–
CC(C)CNC(=O)c1ccc(NC(=O)c2ccccc2[N+](=O)[O-])cc1	·	–	-84	–	?
O=C(O)CC(C(=O)O)c1cn(Cc2ccccc2)c2ccccc12 (configuration not stated)	–	–	–	11.2µM	–
O=C(CCS(=O)(=O)c1cc(Br)cc2c1N(C(=O)C1CC1)CC2)NCc1ccccc1Cl	–	·	·	·	·
Cc1noc(C)c1-c1ccc2ncnc(NCc3cccnc3)c2c1	·	–	·	–	·
O=C(NCc1ccc(Cl)cc1)C(=O)Nc1ccc(Br)cc1	–	·	·	·	·
SMILES	IMPase cell inh	IMPase Li inh	PNC inhibitor	ALDH1A1 inh	HPGD block
COC(=O)[C@H](COC(C)(C)C)NC(=O)O[C@H]1C(=O)c2ccc(OC)cc2O[C@@H]1c1ccc2c(c1)OCO2	·	–	·	–	–
CCOCC(=O)N1CCN(c2ccc(F)cc2)CC1	–	–	–	2.2µM	–
O=C(C1=C[C@H](c2ccccc2)C[C@H](OCc2ccc(CO)cc2)O1)N1CCN(Cc2ccccc2)CC1	·	–	·	14µM	·
CCOc1ccc(-n2c(N)c(-c3nc4ccccc4n3C)c3nc4ccccc4nc32)cc1	–	–	?	–	?
CCOC(=O)c1c(N)sn(-c2ccccc2C)c1=S	–	–	–	3.5µM	11µM
COC(=O)c1c(NC(=O)Cn2cnc([N+](=O)[O-])n2)sc2c1CCC(C)C2 (configuration not stated)	·	–	?	–	11µM
O=C(NC(=S)Nc1ccccc1)c1cc(-c2ccccc2)nc2ccccc12	–	?	?	1.3µM	20µM
Cn1c(=O)[nH]c(=O)c2c1nc(SCC(O)CO)n2Cc1ccccc1Cl (configuration not stated)	–	–	–	14µM	–
Cn1c(=O)[nH]c(=O)c2c1nc(N1CCCC1)n2CCCSc1nnnn1-c1ccccc1	·	–	–	11µM	–
CCOC(=O)N1CCC(N(C(=O)Nc2ccc(Cl)c(Cl)c2)C(C)CC)CC1 (configuration not stated)	–	–	–	?	20µM
O=C(O)c1ccc(/C=C/c2nc3sc4c(c3c(=O)[nH]2)CCC4)cc1	·	–	·	–	·
O=C(NCCc1ccccc1)c1cc2sccc2n1Cc1ccccc1	?	–	–	?	16µM
CCOCC(=O)Nc1nnc(COc2ccc(Cl)cc2)s1	–	–	–	3.55µM	11.2µM
Cc1ccc(-c2nc3ncccc3o2)cc1NC(=O)CC(C)C	·	–	–	–	?
CCOC(=O)c1c(NC(=O)COC(=O)c2c(C)noc2C)sc2c1CCC2	–	–	–	?	?
CC(=O)c1cc(CC=C(C)C)c(O)cc1O	–	–	–	–	12.6µM
O=C(Nc1nccs1)c1ccc(-c2ccc(Cl)cc2)o1	·	–	·	–	·
COc1ccccc1NS(=O)(=O)c1cc(NC(=O)C2CCCC2)ccc1N1CCOCC1	·	–	·	10µM	·
CCCCNC(=O)/C(C#N)=C/c1ccc2c(c1)OCCO2	–	–	–	6.3µM	?
COc1ccc(N(CC(=O)NCCSCc2ccco2)S(=O)(=O)c2ccc(C)cc2)cc1	·	–	·	20µM	·
COC(=O)c1ccc(NC(=O)C2CCCN2S(=O)(=O)c2ccc(F)cc2)cc1 (configuration not stated)	–	–	–	–	–
Cc1ccc(Cl)c2c1N[C@@H](c1ccc(C(=O)O)cc1)[C@H]1CC=C[C@@H]21	–	·	·	·	·
Cc1ccc(NC(=O)Cn2cnc3c(oc4nc5c(cc43)COC(C)(C)C5)c2=O)cc1	·	–	-84	–	–
C/C=C/c1c(F)c(F)c(Oc2ccc(C(=O)O)cc2)c(F)c1F	–	–	-84	–	?
COc1ccc(-c2cc(=O)c3cc(OCC(=O)OC(C)C)ccc3o2)cc1	–	·	·	·	·
SMILES	IMPase cell inh	IMPase Li inh	PNC inhibitor	ALDH1A1 inh	HPGD block
COC(=O)C(C(=O)OC)C(Cc1cc(F)cc(F)c1F)NC=O (configuration not stated)	·	–	·	–	–
Cc1nc2ccc(C(=O)c3ccccc3)cc2[nH]1	–	–	–	?	18µM
COCCNC(=O)c1nn2cccnc2c1Cl	–	–	–	–	?
CCCCC(=O)Nc1sc(C(=O)N(CC)CC)c(C)c1C(=O)OC	–	–	-100	8.9µM	2.5µM
CCCCCC1C(=O)C[C@@H]2CCN3C(=O)CCC[C@H]1[C@H]23 (some centres not stated)	·	–	·	?	–
COc1ccc(S(=O)(=O)Nc2ccc(S(=O)(=O)N3CCCCC3)cc2)cc1C	–	–	–	4µM	–
Cc1ccc(-c2nnn(CC(=O)N(CC(=O)NCc3ccccc3)c3cccc(C)c3C)n2)o1	–[1.84 µM]	–	?	10µM	25µM
CC1=NN(CCC#N)C(=O)/C1=C/c1ccc(N(C)C)cc1	·	–	·	7.9µM	·
O=C(Cn1nnc(-c2cc(C(F)(F)F)cc(C(F)(F)F)c2)n1)NNC(=S)Nc1ccc(Cl)cc1	·	·	·	1.3µM	·

High-throughput results (PubChem BioAssay)
